Only some compounds are listed: those with a hit (about 2.3% of all), similar ones and a draw of the others.
M1 PAM parental – nonselective activator or artifact in parental CHO-K1 calcium assay; ATP EC20, Fluo-8 calcium fluorescence; 0% at ATP EC20, 100% at ATP max; activation, % at 3 µM; hit rate 0.02% among 360,000; AID 602247;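 active means activation above the run cutoff, the mean activation of all test compounds plus 3 SD, cut at about 40% in these data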;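 further: peak over basal fluorescence ratio in a 140 s read after ATP addition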
M1 PAM – positive allosteric modulators of human M1 muscarinic receptor | CHO-K1 hM1, Fluo-8 calcium fluorescence, ACh EC20; 0% = ACh EC20, 100% = maximal ACh | P11229 | AID 588819 | activation, % at 3 µM | hit rate 0.088% among 360,000; in the data active means activation above about 19%, passing the limit was not always enough
Target sequence (P11229 whole entry, looked up): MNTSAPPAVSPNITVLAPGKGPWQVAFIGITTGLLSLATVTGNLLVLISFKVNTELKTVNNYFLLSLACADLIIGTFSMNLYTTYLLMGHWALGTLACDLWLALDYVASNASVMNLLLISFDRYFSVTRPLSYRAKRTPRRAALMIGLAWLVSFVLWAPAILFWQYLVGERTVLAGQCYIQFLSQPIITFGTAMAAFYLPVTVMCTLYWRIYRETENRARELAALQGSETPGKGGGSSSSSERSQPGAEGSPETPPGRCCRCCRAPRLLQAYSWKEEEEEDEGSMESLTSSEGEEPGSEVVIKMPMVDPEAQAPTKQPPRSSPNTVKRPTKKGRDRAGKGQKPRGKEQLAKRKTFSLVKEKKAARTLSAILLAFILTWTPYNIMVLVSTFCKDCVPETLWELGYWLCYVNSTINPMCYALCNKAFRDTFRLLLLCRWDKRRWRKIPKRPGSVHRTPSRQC
CHO-K1 Ca antag – counter-screen for M1 antagonists: effect in parental CHO-K1 cells. AID 602250. hit rate 0.6% among 360,000. inhibition, % at 3 µM. ATP-induced calcium, Fluo-8 fluorescence;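 active means inhibition above a per-plate cutoff, the plate's mean sample inhibition plus 3 SD, cut at about 24% in these data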;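 further: 0% = DMSO plus EC80 ATP and 100% = DMSO alone without ATP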
CHRM1 antagonist – blocks human M1 muscarinic receptor | CHO-K1 hM1, Fluo-8 calcium fluorescence, ACh EC80 antagonist | hit rate 1.3% among 360,000 | P11229 | inhibition, % at 3 µM;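 active means percent inhibition above its own plate's cutoff, namely the mean of that plate's compound wells plus 3 SD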;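 further: peak over basal fluorescence ratio during 140 s after agonist addition; 0% = ACh EC80 plus DMSO and 100% = DMSO alone without agonist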
CHO-K1 Ca ag – M1 agonist counterscreen hit in parental CHO-K1 cells; AID 602248; Fluo-8 calcium fluorescence; scaled to maximal ATP response, vehicle zero; activation, % at 3 µM; hit rate 0.48% among 360,000; in the data active means activation above about 15%;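 further: untransfected CHO-K1 host cells lacking M1 receptor as counterscreen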
CHRM1 agonist – human M1 muscarinic receptor agonism. P11229. CHO-K1 hM1, Fluo-8 calcium fluorescence, agonist mode; 0% DMSO, 100% acetylcholine EC100. activation, % at 3 µM. hit rate 0.33% among 360,000. AID 588814;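 active means activation above the run's mean compound activation plus 3 SD, cut at about 16% in these data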;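 further: peak over basal fluorescence ratio within a 140 s kinetic read after compound addition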
Active calls of the source: *; . = not tested or not shown.

SMILES	M1 PAM parental	M1 PAM	CHO-K1 Ca antag	CHRM1 antagonist	CHO-K1 Ca ag	CHRM1 agonist
COc1ccc(O)c(/C=N/n2c(-c3ccco3)csc2=Nc2cccnc2)c1	-15	-13	28*	14	0	-4
COc1ccc(OC)c(-c2nn(-c3ccccc3)cc2C(=O)NCC(c2cccs2)N2CCOCC2)c1 (stereo not given)	16	8	-12	-5	1	-5
CCC(=O)Nc1nc(-c2ccc3c(c2)OCCO3)cs1	1	1	4	-4	1	-3
COc1cccc(S(=O)(=O)N(C)C[C@@H]2Oc3ncc(C#CCN(C)C)cc3C(=O)N([C@H](C)CO)C[C@H]2C)c1	6	-31	-10	49*	1	-10
O=C(CSc1ccc2nnc(-c3cccnc3)n2n1)NCc1ccc2c(c1)OCO2	12	-27	-4	64*	0	-10
CN(CC(=O)Nc1ccccc1C(F)(F)F)C(=O)C1CCN(S(=O)(=O)c2ccc3c(c2)OCCO3)CC1	6	11	-1	-25	1	-1
CC(=O)c1cccc(NS(=O)(=O)c2ccc(NC(=O)N3CCCCC3)cc2)c1	-10	-12	22	36*	6	-1
O=C(CC(=O)N/N=C/c1cccs1)NCc1ccccc1	1	4	7	7	16*	-7
C=C(C)C(=O)Nc1ccc2nn(-c3ccccc3O)nc2c1	14	6	5	-8	2	0
CN1C[C@@H]2C[C@@H](C3=Cc4cc(Cl)ccc4OC3)N3CCC[C@@]23C1=O	14	-15	0	-1	0	-14
OCC1(Cc2ccc(F)cc2F)CCCN(CCCc2ccccc2)C1 (stereo not given)	6	-16	9	15	0	-10
COc1ccc2c(c1)c(=O)c(C(=O)c1ccccc1)cn2Cc1ccccc1	-10	2	3	-1	0	-1
COc1ccc(Cc2nnc(NC(=O)c3cc(OC)c(OC)c(OC)c3)s2)cc1	2	9	-2	-15	1	0
CN(C)C(=O)c1ccc(Nc2nc(-c3cccs3)nc3ccccc23)cc1	-2	-15	18	26*	5	-2
Cc1cnc(C(=O)OCC(=O)N2c3ccccc3NC(=O)C2(C)C)cn1	10	7	-11	-10	0	-3
CC(=O)N1N=C(c2ccco2)CC1c1ccc(Cl)o1 (stereo not given)	-2	4	-5	-4	1	-3
O=C(N1CCc2[nH]c3ccccc3c2C1)C(F)(F)F	-13	-12	8	8	0	46*
CC(Oc1ccc(C#N)cc1)C(=O)Nc1ccc(-n2cnnn2)cc1 (stereo not given)	-30	-12	2	23	7	17*
O=C(C[C@H]1C/C=C\C[C@H](Cc2ccc(F)cc2)C(=O)O[C@@H](c2ccccc2)CNC1=O)N[C@H](CO)Cc1ccccc1	-1	2	-3	9	13	37*
CC(NC(=O)COc1ccccc1)C(=O)NCc1ccc(S(N)(=O)=O)cc1 (stereo not given)	15	27*	-9	-20	1	2
CC(=O)c1ccc(NC(=O)c2ccc(C)c(S(=O)(=O)N3CCOCC3)c2)cc1	-9	-6	-1	-1	7	1
CCNC(=O)C1(C)CCCN(Cc2ccc(Oc3ccccc3)cc2)C1 (stereo not given)	-7	-25	15	32	5	-8
Nc1ncnc2c1ncn2[C@@H]1O[C@H](CNC(=O)[C@@H](N)COCc2ccccc2)[C@@H](O)[C@H]1O	10	3	-9	-9	0	-3
COc1ccc(-n2nnnc2C(c2cccs2)N2CCN(C/C=C/c3ccccc3)CC2)cc1 (stereo not given)	9	-25	-16	55*	0	-7
Cc1ccc2c(c1)[C@H]1[C@H](CO2)[C@H](c2ccccc2)[C@]2(C)C(=O)Nc3cc(F)c(F)cc3C(=O)N12	-17	-31	-2	41*	0	-9
SMILES	M1 PAM parental	M1 PAM	CHO-K1 Ca antag	CHRM1 antagonist	CHO-K1 Ca ag	CHRM1 agonist
COc1ccc(C(C(=O)NC2CCCCC2)N(Cc2ccco2)C(=O)c2snc(C(N)=O)c2N)cc1 (stereo not given)	-2	-12	11	25*	5	-1
COCCCNC(=O)Cn1cnc2c(OCc3ccccc3)ncnc21	4	7	-7	-3	0	0
Cn1c(N)c(C(=O)COC(=O)c2cccc(S(=O)(=O)N3CCCCC3)c2)c(=O)n(C)c1=O	-10	-3	29*	0	0	-7
CC(NC(=O)COC(=O)c1cc(Cl)nc(Cl)c1)c1ccccc1 (stereo not given)	13	11	-9	-9	23*	5
O=C(Nc1ccc(-c2nc3ccc(NC(=O)c4cccs4)cc3[nH]2)cc1)c1cccs1	4	-17	6	38*	2	-5
COc1ccc(/C=N/NC(=O)c2ccc(-c3ccccc3)cc2)cc1O	-3	-8	13	11	2	-4
Cn1cnnc1SCC(=O)Nc1ccc(Cl)cn1	-16	4	33*	-14	0	-2
O=C1CC(N2CCN(Cc3ccc4c(c3)OCO4)CC2)C(=O)N1c1ccccc1 (stereo not given)	23	-5	-18	4	2	-7
COc1ccc(N(CC(=O)NCc2ccco2)C(=O)CCC(=O)Nc2ccccn2)cc1	8	0	-14	0	0	-5
CN(C)c1cc[n+](CC(=O)N2c3ccccc3Sc3ccccc32)cc1	-5	-25	-19	100*	1	-8
CC1CCC(NC(=O)CCS(=O)(=O)c2ccc3c(c2)NC(=O)C(C)S3)CC1 (stereo not given)	-18	-7	5	8	7	-2
COCCN1CCc2[nH]c(=S)[nH]c(=O)c2C1	13	-2	3	6	4	-4
O=C(Nc1ccc(N2CCOCC2)cc1)C1(c2ccc(Cl)cc2)CCC1	27	10	-16	-19	8	17*
C[N+]1(CCCCCCC(=O)/C=N/O)CCCCCC1	16	0	1	-2	0	-4
N#Cc1ccccc1S(=O)(=O)N1CCN(Cc2cc3c(cc2Br)OCCO3)CC1	9	4	0	-11	2	-2
O=C(NCCCCc1ccccc1)C1CCCC1	-18	14	10	-20	0	-1
CC(C)(C)c1ccc(S(=O)(=O)Nc2ccc(Cc3ccncc3)cc2)cc1	8	-22	24*	62*	11	-2
CCc1ccc(-c2nc(CS(=O)CC(=O)NC3CCCCCC3)c(C)o2)cc1 (stereo not given)	11	18	-9	-17	-1	-7
CC1OC(CC(=O)O)CC2=C1C(=O)c1c(O)cccc1C2=O (stereo not given)	21	3	20	46*	10	15
Cc1ccc(-c2nnn(CC(=O)N(CC(=O)NC3CCCCC3)c3cccc(F)c3)n2)o1	3	8	1	1	20*	8
O=C(NC(=S)NNC(=O)[C@H]1C[C@@H]1c1ccccc1)c1ccc(F)cc1	9	-3	-1	4	4	0
CCN1CCN(c2ncnc3c2sc(=S)n3-c2ccccc2)CC1	8	2	2	-6	2	-10

Screens deposited in PubChem by The Scripps Research Institute Molecular Screening Center.
